Laboratory results taken from PubChem BioAssay.
Unmarked numbers belong to inactive results. Calls of active or inactive are those of the source.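 Rule for the calls: active = inhibition above the hit cutoff set in the earlier primary screen (cut at about 27% in these data); inactive = the rest.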

These compounds were tested against Protein phosphatase methylesterase 1 (Homo sapiens) (UniProt Q9Y570) (assay: human PME-1 methylesterase inhibition confirmation – biochemical, fluorescence polarization, FP-Rh probe, triplicate (AID 2171;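 note: 0% = enzyme with DMSO and 100% = wells lacking PME-1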)). Settings: recombinant PME-1, FP-Rh probe fluorescence polarization; at 5.9 µM; active compounds read high.
Sequence of Protein phosphatase methylesterase 1 (Homo sapiens) (Q9Y570 whole entry, looked up): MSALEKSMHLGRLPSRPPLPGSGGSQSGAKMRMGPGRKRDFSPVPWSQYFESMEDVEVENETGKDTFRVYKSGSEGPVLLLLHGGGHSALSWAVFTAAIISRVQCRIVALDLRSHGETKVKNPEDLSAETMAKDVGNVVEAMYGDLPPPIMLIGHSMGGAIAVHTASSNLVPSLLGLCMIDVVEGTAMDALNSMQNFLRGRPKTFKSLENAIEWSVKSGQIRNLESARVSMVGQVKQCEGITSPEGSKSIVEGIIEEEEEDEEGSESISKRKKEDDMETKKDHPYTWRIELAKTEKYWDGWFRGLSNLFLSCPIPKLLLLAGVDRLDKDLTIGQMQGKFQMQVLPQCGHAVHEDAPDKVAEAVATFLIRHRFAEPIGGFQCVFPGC

Row | Structure (SMILES) | inhibition
1 | CCn1c(CSc2nnc(-c3ccncc3)n2C)nc2cc(C(=O)O)ccc21 | 51.5% (active)
2 | CCn1c(=O)c2cc(C(=O)Nc3ccc(OC)cc3OC)sc2c2ccccc21 | 21.5%
3 | Cc1nn(-c2ccc(Br)cc2)c(=O)c2ccccc12 | 4.4%
4 | COc1cc2c(cc1OC)CN(C(=O)c1ccc3[nH]c(C)c(C)c3c1)CC2 | 38.8% (active)
5 | O=C(N/N=C/c1c[nH]c2ccccc12)c1ccc([N+](=O)[O-])cc1Cl | 20.6%
6 | COc1ccc2[nH]c3c(N4CCc5ccccc5C4)ncnc3c2c1 | 30.2% (active)
7 | CCCCN(CCCC)CCNC(=O)c1cn(CC)c2ccc(S(=O)(=O)N(C)C3CCCCC3)cc2c1=O | 85% (active)
8 | O=[N+]([O-])c1cc(S(=O)(=O)Nc2cccc(C(F)(F)F)c2)ccc1-n1nnc2ccccc21 | 18.7%
9 | C=CCOc1ccc(/C=N/NC(=O)c2cc3c(OC)cc(OC)cc3[nH]2)cc1 | 24.4%
10 | COc1ccc2[nH]c(=O)c(-c3noc(-c4ccccc4)n3)cc2c1 | 28.2% (active)
11 | O=C(CN1CCN(S(=O)(=O)c2ccc(Br)cc2)CC1)N/N=C/c1cc([N+](=O)[O-])ccc1Cl | 21%
12 | Cc1ccc2nc(-c3sc4nc(C)cc(C)c4c3N)[nH]c2c1 | 18.2%
13 | COc1ccc2nc(N3C(=O)/C(=C/c4ccccc4)NC3=S)sc2c1 | 43.3% (active)
14 | COc1ccc(NC(=S)NNc2ccc(S(=O)(=O)Nc3ccccc3C(=O)O)cc2[N+](=O)[O-])cc1 | 44.9% (active)
15 | CC(C)=CCc1cc2c(=O)c3c(O)c4c(cc3oc2c(O)c1O)OC(C)C4(C)C (centres undefined) | -51.2%
16 | Cc1cc(NC(=O)CSc2nc3ccccc3c(=O)n2C2CCCC2)no1 | 3.59%
17 | O=[N+]([O-])c1cccc(N/N=C/c2cccc(O)c2O)c1 | 32.9% (active)
18 | COc1ccc(NC(=O)Nc2cccc([N+](=O)[O-])c2)cc1Cl | 2.05%
19 | Cc1ccc2[nH]c(C)c(/C=N/Nc3nc4ccccc4s3)c2c1 | 41.1% (active)
20 | CC(C)=CCc1cc(-c2oc3cc(O)cc(O)c3c(=O)c2O)ccc1O | 36.8% (active)
21 | CCCCN(CCCC)CCNC(=O)c1cn(C)c2ccc(S(=O)(=O)N(C)C3CCCCC3)cc2c1=O | 58.5% (active)
22 | O=C(c1ccc2oc(CCCc3ccccc3)nc2c1)N1CCCC(CCCO)C1 (centres undefined) | 23.5%
23 | O=C1NN(c2ccc(Cl)c(Cl)c2)C(=O)/C1=C/c1cccc(OC(=O)c2cccs2)c1 | 8.75%
24 | Oc1cccc(NC(=S)N=Nc2c(O)[nH]c3ccc(Br)cc23)c1 | 42% (active)
